Results on 27 compounds are retold here after PubChem BioAssay (Tox21).

Assay [1] in a line: qHTS assay for small molecule agonists of the p53 signaling pathway (AID 651631; calls by dose curve; note: nearly all actives have a fitted effect of over 15% in size; note: potency is the fitted concentration of half-maximal effect). The gist of the method:
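HCT-116 cells carrying a beta-lactamase reporter under p53 response elements were dosed with compound for 16 h at 37 °C. LiveBLAzer B/G FRET substrate was then added for 2 h at room temperature, and fluorescence intensity was read to detect pathway agonism.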

Assay [2] in a line: qHTS assay for small molecules that induce genotoxicity in human embryonic kidney cells expressing luciferase-tagged ATAD5 (AID 651632). Note: nearly all actives have a fitted effect of over 15% in size. The gist of the method: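 A rise in luciferase signal from ATAD5-tagged HEK293T cells marks genetic stress. Cells were exposed to compounds for 16 hr at 37C, 5% CO2, then luciferase was quantified after a 30 min room-temperature incubation with Amplite.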
For orientation: qHTS replaces the single test concentration by a dilution series.

Assay [3] in a line: qHTS assay for small molecule agonists of the p53 signaling pathway - cell viability (AID 651633; calls by dose curve; note: nearly all actives have a fitted effect of over 30% in size; note: potency is the fitted concentration of half-maximal effect;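 for activity change, negative = cytotoxicity: p53RE-bla HCT reporter cells with a stable beta-lactamase p53 reporter; series mostly up to about 83 µM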). The gist of the method:
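Viability counter-read: CellTiter-Glo luminescence (30 min, room temperature) in the same p53RE-bla plates. These plates had been exposed to compounds for 16 h at 37 C.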

A short description of assay [4]: qHTS assay for small molecules that induce genotoxicity in human embryonic kidney cells expressing luciferase-tagged ATAD5 - cell viability (AID 651634; calls by dose curve; note: nearly all actives have a fitted effect of over 25% in size; note: potency is the fitted concentration of half-maximal effect). In short, it runs like this: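 Cytotoxicity counter-readout: after 15.5 hr compound treatment at 37C, live-cell protease activity in ATAD5-luciferase HEK293T cells measured by CellTiter-Fluor fluorescence, 30 min development at 37C.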

Assay [5] is described as follows: qHTS assay for small molecule disruptors of the mitochondrial membrane potential (AID 720635). Note: potency is the fitted concentration of half-maximal effect. The gist of the method:
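Mitochondrial membrane potential tracked with Mito-MPS dye, red aggregates (ex 540/em 590 nm) against green monomers (ex 490/em 535 nm). Compound treatment 1 hr at 37C, dye 30 min in HepG2.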

Assay [6] is described as follows: qHTS assay to test for compound auto fluorescence at 535 nm (green) in HepG2 cells (AID 720675).
Assay [7] in a line: qHTS assay to test for compound auto fluorescence at 460 nm (blue) in HEK293 cells (AID 720678). In short, it runs like this:
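HEK293, 2,000 cells/well, 10% dialyzed FBS; attach 4-5 hr 37C; pin compound or DMSO; o/n 37C/5% CO2; fluorescence 405/460 nm; triamterene-equivalent units.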

Assay [8] can be described thus: qHTS assay to test for compound auto fluorescence at 590 nm (red) in HEK293 cells (AID 720679). In short, it runs like this:
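Intensity at 540nm excitation and 590nm emission is reported as Rose Bengal sodium-equivalent autofluorescence. Measurements followed overnight exposure (37C, 5% CO2) of HEK293 cells, 2,000 per well, to 23 nL compound.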

The nature of assay [9]: qHTS assay for small molecule disruptors of the mitochondrial membrane potential - cell viability (AID 720634; calls by dose curve; note: nearly all actives have a fitted effect of over 20% in size; note: potency is the fitted concentration of half-maximal effect;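 for activity change, negative = cytotoxicity: human HepG2 liver cancer cells; series mostly up to about 83 µM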). The gist of the method:
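Cytotoxicity was quantified from ATP content by CellTiter-Glo luminescence in the same wells as the MMP dye read-out. HepG2 (2,000 cells/well) were plated overnight and exposed to compounds for 1 hr at 37 C.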

A short description of assay [10]: qHTS assay to test for compound auto fluorescence at 590 nm (red) in HepG2 cells (AID 720674). The gist of the method:
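Red autofluorescence (Ex/Em 540/590 nm, Rose Bengal sodium equivalents) was measured in HepG2 cells, 2,000 per well in MEM plus 10% FBS, plated overnight at 37 C. Readings were taken 1 hr after adding 23 nL compound or DMSO, at 37 C and 5% CO2.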

Several values for one entry are separate records, joined by “and”; a condition that tells them apart may be missing. Equal values may be shown once. A number with no mark means an inactive call. Inconclusive results are not listed. Activity calls are given as the source filed them. Unless noted, calls come from the whole dose curve; as a rule, active = well fitted curve in the direction sought with a large enough effect in the repeat runs; inconclusive = weak or mixed curves; inactive = no such curve, though single readings can be large; an effect the other way counts as inactive or inconclusive.
% is set by controls: 0 for no effect and ±100 for the full control effect.

As to `OC12N=C(c3ccccc3)SC1Cc1cc(Cl)ccc12` (stereo not given), the Potency entry in [1], in assay [2], in assay [3], in [4], in [6] and in assay [7] was “inactive” in each case. The Potency result in [8] was “inactive”. Also, in [5], the Potency was 17.2 µM (active).
Turning to `CC(C)(C)C1CCC(=O)CC1`, the Potency result in assay [1], in [2], in [4], in assay [9], in assay [10] and in assay [6] was “inactive” each time. The Potency result in [7] and in [8] was “inactive” in each case.
Take `Clc1nnc(Cl)c2ccccc12`: the Potency entry in assay [1], in assay [2], in assay [4], in assay [9], in assay [10] and in assay [6] was “inactive” each time. The Potency result in assay [7] was “inactive”.
Turning to `CC1(C)CC(O)CC(C)(C)N1`, the Potency result in assay [1], in [2], in [3], in [4], in assay [10] and in assay [6] was “inactive” in each case. The Potency result in assay [7] and in assay [8] was “inactive” throughout.
As for `Nc1ccc(NCCO)c([N+](=O)[O-])c1`, the Potency entry in assay [1], in [2], in assay [3], in assay [9], in [10] and in [6] was “inactive” each time. The Potency result in [7] and in assay [8] was “inactive” each time. In assay [5], the Potency was 15.4 µM (active).
`CCC(COC(=O)CCS)(COC(=O)CCS)COC(=O)CCS`: the Potency in assay [1] was 68.6 µM (active). For the same compound, the Potency result in assay [2], in [4], in [9], in assay [10], in assay [6] and in [7] was “inactive” throughout. In addition, in [8], the Potency entry is “inactive”.
As to `COCCOc1cc2cc(C(=O)NC3CCN(C(C)C)CC3)n(CC(=O)Nc3ccc(Cl)cn3)c2cn1`, the Potency entry in assay [1], in [2], in assay [4], in assay [9], in assay [5] and in assay [10] was “inactive” in each case. Besides, the Potency entry in assay [6], in [7] and in [8] was “inactive” throughout.
For `O=C1CCCCCCCCCCCCCCCO1`, the Potency result in assay [1], in assay [2], in assay [3], in [9], in assay [5] and in assay [10] was “inactive” each time. Besides, the Potency entry in assay [6], in assay [7] and in assay [8] was “inactive” in each case.
Regarding `COc1c(C)c2c(c(O)c1C/C=C(\C)CCC(=O)OCCN1CCOCC1)C(=O)OC2`, the Potency in [1] is 0.106 µM (active). The Potency result in assay [2], in assay [4], in [9], in assay [5], in [10] and in [6] was “inactive” in each case. Besides, the Potency result in assay [7] and in [8] was “inactive” in each case.
`Cc1c2ccccc2c(C)c2c1ccc1ccccc12`: the Potency in assay [1] was 30.3 µM (active) and 54.5 µM (active); in assay [9], 12.1 µM (active); in assay [5] it was 5.39 µM (active) and 24.3 µM (active). Also, the Potency result in [2], in assay [4], in [10], in assay [6], in assay [7] and in assay [8] was “inactive” in each case.
Take `O=C(O)c1cccc(C(F)(F)F)c1`: the Potency entry in assay [1], in assay [2], in assay [4], in assay [9], in assay [10] and in [6] was “inactive” throughout. The Potency result in assay [7] and in assay [8] was “inactive” each time.
On to `CC(C)(C)CC(C)(C)c1ccc(Nc2ccc(C(C)(C)CC(C)(C)C)cc2)cc1`, for which the activation in [1] is -6.72% [at 8.3 µM]; in assay [2], 2.9% [at 8.08 µM]. Moreover, the activity, negative = cytotoxicity in assay [4] was 13.9% [at 8.08 µM]. For the same compound, in assay [9], the activity change, negative = cytotoxicity was 4.18% [at 8.08 µM]. Moreover, the ratio activity, negative = MMP loss in [5] was 34.3% [at 8.08 µM]. Also, the fluorescence, % of fluorescein control in assay [6] is 0.0549% [at 3.72 µM]. The fluorescence, % of triamterene in [7] is -0.186% [at 3.72 µM]. For the same compound, the fluorescence, % of fluorescent control in assay [8] was -0.94% [at 3.72 µM].
As for `Cc1nc2n(c(=O)c1CCN1CCC(c3noc4cc(F)ccc34)CC1)CCCC2`, the Potency entry in assay [1], in assay [2], in [4], in [9], in [5] and in assay [6] was “inactive” throughout. The Potency result in assay [7] and in [8] was “inactive” throughout.
On to `CC(C)CCCCCOC(=O)CCS`, for which the Potency result in [1], in assay [2], in [3], in assay [4], in assay [10] and in assay [7] was “inactive” in each case. The Potency result in assay [8] was “inactive”.
On to `NC(=S)NC(N)=S`, for which the Potency result in assay [1], in [2], in assay [4], in assay [9], in [5] and in [7] was “inactive” throughout. Besides, in assay [8], the Potency result was “inactive”.
In the case of `COc1cccc(OC)c1C(=O)O`, the Potency result in assay [1], in assay [2], in assay [4], in assay [9], in assay [5] and in assay [10] was “inactive” throughout. The Potency result in assay [7] and in [8] was “inactive” throughout.
As for `NC(=O)c1cccc([N+](=O)[O-])c1`, the Potency result in assay [1], in [2], in [4], in assay [9], in assay [6] and in assay [7] was “inactive” each time. Further, in [8], the Potency result is “inactive”.
For the compound `CC1(C)CCC[C@]2(C)[C@H]3CC(=O)O[C@]3(C)CC[C@@H]12`, the Potency result in assay [1], in assay [2], in assay [3], in assay [4], in assay [10] and in assay [6] was “inactive” each time. Moreover, the Potency result in [7] and in [8] was “inactive” in each case.
`CCc1oc2ccccc2c1C(=O)c1cc(I)c(O)c(I)c1`: the Potency in assay [1] was 23.7 µM (active); in assay [3], 26.6 µM (active); in assay [9], 26.6 µM (active); in [5], 2.66 µM (active). The Potency result in assay [2], in [10], in [6], in assay [7] and in assay [8] was “inactive” throughout.
Turning to `O=[N+]([O-])c1cccc(C(F)(F)F)c1`, the Potency result in [1], in assay [2], in [3], in [4], in [10] and in [7] was “inactive” in each case. Besides, the Potency entry in assay [8] was “inactive”.
Regarding `[Cl][Pt-2]([Cl])([Cl])[Cl]`, the Potency result in assay [1], in assay [2], in assay [3], in assay [4], in assay [6] and in assay [7] was “inactive” each time.
For `C=C(CC)C(=O)c1ccc(OCC(=O)O)c(Cl)c1Cl`, the Potency in [1] is 11.9 µM (active) and 9.62 µM (active). For the same compound, the Potency entry in assay [2], in assay [4], in assay [9], in assay [10], in [6] and in assay [7] was “inactive” in each case. Further, in assay [8], the Potency entry is “inactive”.
Take `O=C(O)[C@H](O)[C@@H](O)[C@H](O[C@@H]1O[C@H](CO)[C@H](O)[C@H](O)[C@H]1O)[C@H](O)CO`: the Potency result in [1], in assay [2], in assay [4], in assay [9] and in assay [5] was “inactive” each time. In addition, the fluorescence, relative to Rose Bengal in assay [10] is 0.507% [at 18.6 µM]. The fluorescence, % of fluorescein control in [6] is 0.0584% [at 18.6 µM]. In addition, the fluorescence, % of triamterene in assay [7] is 0.228% [at 18.6 µM]. In addition, in [8], the fluorescence, % of fluorescent control was 0.434% [at 18.6 µM].
On to `CC(=O)CC(=O)Nc1ccc(S(=O)(=O)O)cc1`, for which the Potency result in assay [1], in [2], in assay [3], in [4], in assay [6] and in assay [7] was “inactive” in each case. In addition, the Potency entry in assay [8] is “inactive”.
Take `COc1cc(S(=O)(=O)O)c(C)cc1N=Nc1c(O)ccc2cc(S(=O)(=O)O)ccc12`: the Potency entry in [1], in assay [2], in assay [9], in assay [6], in assay [7] and in assay [8] was “inactive” in each case. The Potency in [4] is 27.3 µM (active).
With `O=C(O)Cc1ccccc1Nc1c(Cl)cccc1Cl`, the Potency entry in [1], in assay [2], in assay [3], in [4], in assay [10] and in [6] was “inactive” each time. In addition, the Potency entry in assay [7] and in assay [8] was “inactive” each time.
For the compound `CCCC(=O)OCCc1ccccc1`, the Potency result in assay [1], in assay [2], in assay [3], in assay [9], in assay [5] and in assay [10] was “inactive” in each case. In addition, the Potency result in [6], in assay [7] and in assay [8] was “inactive” each time.
